Assay outcomes as filed in PubChem BioAssay.
Hits are enriched below; roughly 3% of the tested compounds scored in any of these assays.
Glioma ERSR ind – ER stress response induction in glioma; U87-MG GRP78 promoter luciferase reporter, 16 h; Potency, µM, inactives show at the highest dose activation, usual class: activators; hit rate 0.02% among 420,000; AID 602332; also: potency is read from the fitted curve at half-maximal effect; series mostly up to about 76 µM; % of control where 0% means no effect; nearly all actives have a fitted effect of over 35% in size
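Stably transfected U87-MG human glioma cells carrying a GRP78-based luminescent sensor were seeded at 1000 cells/well, pin-dosed with compounds and incubated 16 h. Luciferase reagent was then added, and end-point luminescence was read after 10 min at room temperature.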
Nrf2 ARE act – activators of Nrf2 (ARE) signaling; AREc32 ARE-luciferase reporter (MCF7-derived line), luminescence, 24 h; Potency, µM (series often up to 46.1 µM), without a hit: at the top dose activation, usual class: activators; hit rate 0.31% among 410,000; also: potency is read from the fitted curve at half-maximal effect; % of control where 0% means no effect; nearly all actives have a fitted effect of over 65% in size
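For detection, Steady-Glo was added and plates sat 30 min at RT; before that, AREc32_Fluc cells grown overnight in OPTI-MEM/5% FBS had been treated with 23 nL compound for 24 hr at 37 deg C.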
DRD3 antagonist – blocks the human D3 dopamine receptor; hit rate 2.5% among 360,000; D3R cells, DiscoveRx beta-arrestin luminescence, antagonist mode; hits give low values; P35462; max response, negative = inhibition, %; in the data active = max response below about -50%; inconclusive = no clear call, values can overlap the other calls; also: % is scaled to controls: 0 for no effect and ±100 for the full control effect
Target sequence (P35462 whole entry, looked up): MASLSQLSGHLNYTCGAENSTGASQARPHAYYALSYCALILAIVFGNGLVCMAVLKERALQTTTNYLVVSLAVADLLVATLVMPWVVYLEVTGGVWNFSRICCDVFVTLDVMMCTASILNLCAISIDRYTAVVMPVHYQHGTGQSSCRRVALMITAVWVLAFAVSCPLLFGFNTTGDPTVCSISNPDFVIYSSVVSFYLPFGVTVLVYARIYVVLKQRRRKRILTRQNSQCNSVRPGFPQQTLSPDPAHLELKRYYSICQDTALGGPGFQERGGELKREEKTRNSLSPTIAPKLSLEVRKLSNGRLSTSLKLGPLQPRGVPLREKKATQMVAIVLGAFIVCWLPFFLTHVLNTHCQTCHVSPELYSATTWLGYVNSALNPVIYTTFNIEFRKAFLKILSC
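Cells plated overnight at 1500 cells/well, then exposed to library compounds with dopamine controls for 90 minutes at 37 degrees C. DiscoveRx reagent added for 30–60 minutes at room temperature; luminescence read, quantitative HTS format.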
D3 ag – agonists of human D3 dopamine receptor; D3R DiscoveRx beta-arrestin cells, luminescence, 90 min; max activation, %; hit rate 0.58% among 410,000; AID 652048; in the data active = max activation above about 30%; also: 0% is about no effect
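Cells at 1500/well, incubated overnight, then treated with pinned compounds (dopamine as control) for 90 min at 37 degrees C. DiscoveRx reagent added for 30 - 60 minutes at room temperature; luminescence read.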
Numbers without * were called inactive. Unless noted, calls follow the shape of the dose curve; as a rule, active = well fitted curve in the direction sought with a large enough effect; inconclusive = small, poorly fitted or top-dose-only effect, or another doubt; inactive = no such curve, though single readings can be large; an effect the other way counts as inactive or inconclusive.

c1ccc(CN2CCN(C3CCCSc4ccccc43)CC2)cc1 (configuration not stated) was read as Glioma ERSR ind -4%, Nrf2 ARE act 2%, DRD3 antagonist -85* and D3 ag -48.
COC(=O)c1cc(Cl)c(N)cc1OC was read as Glioma ERSR ind -2%, Nrf2 ARE act -1%, DRD3 antagonist -11 and D3 ag -3.
`CCOC(=O)C1CCCN(CCC(=O)Nc2c(C(=O)OC)[nH]c3cc(OC)ccc23)C1` (configuration not stated) gave Glioma ERSR ind -2%, Nrf2 ARE act 0%, DRD3 antagonist 0 and D3 ag 5.
O=[N+]([O-])c1cc(-c2ncccn2)c([N+](=O)[O-])s1 was read as Glioma ERSR ind -15%, Nrf2 ARE act 23%, DRD3 antagonist -104* and D3 ag -19.
Screening CNC[C@H](O)[C@@H](O)[C@H](O)[C@H](O)CO returned D3 ag 8.
Screening CCCCCc1cc(=O)oc2c(C(CCN3CCN(c4ccccc4)CC3)c3ccc4c(c3)OCO4)c(OC)cc(OC)c12 (configuration not stated) returned Glioma ERSR ind -1%, Nrf2 ARE act 0%, DRD3 antagonist -69* and D3 ag -41.
Screening CCOC(=O)c1ccc(NC(=O)Cn2cc(C(=O)C3CC3)c3ccccc32)cc1 returned Glioma ERSR ind -5%, Nrf2 ARE act 0% and D3 ag -2.
O=C(NC(c1ccc(-c2ccccc2)cc1)c1cnccn1)C1CCN(CCCOc2ccccc2)CC1 (configuration not stated) was read as Glioma ERSR ind -7%, Nrf2 ARE act -3%, DRD3 antagonist -73* and D3 ag -15.
For O=C(O)c1ccc(S(=O)(=O)NC2CCCCC2)cc1 the results were Glioma ERSR ind 4%, Nrf2 ARE act 0%, DRD3 antagonist -59* and D3 ag 0.
Cc1cccc(N2C(S)=C(C#N)C(=O)NC2c2cccs2)c1 (configuration not stated) was read as Glioma ERSR ind -3%, Nrf2 ARE act 6%, DRD3 antagonist -19 and D3 ag -4.
For CCOC(=O)c1oc2cc(O)ccc2c(=O)c1-c1ccccc1OC the results were Glioma ERSR ind 0%, Nrf2 ARE act 0%, DRD3 antagonist -61* and D3 ag -15.
`Cc1ccccc1-c1nc(CN2CCC(C(=O)NCCCN3CCOCC3)CC2)c(C)o1` gave Glioma ERSR ind -3%, Nrf2 ARE act -1%, DRD3 antagonist -9 and D3 ag -22.
`Nc1nonc1C(=O)NCCNCc1c(OCc2ccccc2F)ccc2ccccc12` gave Glioma ERSR ind -2%, Nrf2 ARE act 5%, DRD3 antagonist -55* and D3 ag -53.
For OCCCn1c(C2CCCN2c2nc(-c3ccc(Cl)cc3)cs2)nc2cc(Cl)c(Cl)cc21 (configuration not stated) the results were Glioma ERSR ind -1%, Nrf2 ARE act 6%, DRD3 antagonist 0 and D3 ag 8.
COc1ccc(C(CNC(=O)c2ccc(C)c(S(=O)(=O)N3CCOCC3)c2)N2CCCC2)cc1 (configuration not stated) was read as Glioma ERSR ind 1%, Nrf2 ARE act 0%, DRD3 antagonist -71* and D3 ag -19.
Screening Cc1ccc(S(=O)(=O)Nc2nc3ccccc3nc2N2CCN(c3ccccc3F)CC2)cc1 returned Glioma ERSR ind -9%, Nrf2 ARE act -1%, DRD3 antagonist 0 and D3 ag -4.
`Cn1cnnc1SCC(=O)Nc1ccc(Br)cc1F` gave Glioma ERSR ind -4%, Nrf2 ARE act 0%, DRD3 antagonist 6 and D3 ag 32*.
`COC(=O)c1c(NC(=O)CN2CCCc3ccccc32)sc(C)c1C` gave Glioma ERSR ind -6%, Nrf2 ARE act 4%, DRD3 antagonist -60* and D3 ag -11.
For O=C(CCl)NCCCN(C(=O)C(Cl)Cl)c1ccc([N+](=O)[O-])cc1 the results were Glioma ERSR ind -6%, Nrf2 ARE act 11µM*, DRD3 antagonist -13 and D3 ag -9.
`O=[N+]([O-])c1ccc(N/N=C/c2cccc(O)c2O)c(S(=O)(=O)N2CCOCC2)c1` gave Glioma ERSR ind -3%, Nrf2 ARE act 1%, DRD3 antagonist -64* and D3 ag -8.
For Cc1ccc(C(=O)Nc2cccc(-c3nc(CNC(=O)c4cccc(N(C)C)c4)c(C)o3)c2)s1 the results were Glioma ERSR ind 2%.
Screening O=C(CCN1CCN(c2ccccc2F)CC1)Nc1cccc(F)c1 returned Glioma ERSR ind -3%, Nrf2 ARE act 4%, DRD3 antagonist -63* and D3 ag 15.
CCOc1ccccc1NC(=O)c1ccccc1N(C)S(C)(=O)=O was read as Glioma ERSR ind -3%, Nrf2 ARE act 0%, DRD3 antagonist inconclusive and D3 ag 16.
C/C(=N\NC(=O)c1ccc2c(c1)OCO2)c1ccc2c(c1)OCO2 was read as Glioma ERSR ind -2%, Nrf2 ARE act 2%, DRD3 antagonist -55* and D3 ag -2.
CNc1ccc(/C=C2\C=Cc3ccccc32)cc1OC was read as Glioma ERSR ind 7%.
For Cc1nc(-c2ccccc2)c(-c2ccccc2)[nH]1 the results were Glioma ERSR ind -3%, Nrf2 ARE act 3%, DRD3 antagonist -51* and D3 ag -13.
O=C(Nc1ccc(F)cc1F)c1cc(-c2ccc(Cl)cc2)on1 was read as Glioma ERSR ind -1%, Nrf2 ARE act 0% and D3 ag -8.
`CCOC(=O)/C(=C\c1cccnc1)C(=O)c1cc(C(C)=O)c(Nc2ccccc2)s1` gave Glioma ERSR ind -13%, Nrf2 ARE act -3%, DRD3 antagonist -130* and D3 ag -30.
Screening COc1ccc(C(CNC(=O)Cc2ccc3ccccc3c2)N(C)C)cc1 (configuration not stated) returned Glioma ERSR ind 5%, Nrf2 ARE act 2%, DRD3 antagonist -19 and D3 ag -6.
For O=c1[nH]c(Nc2ccccc2)cc2cc(Br)ccc12 the results were Glioma ERSR ind -3%, Nrf2 ARE act 6%, DRD3 antagonist -22 and D3 ag -18.
O=C(Nc1cccc(Br)c1)Oc1cccc2cccnc12 was read as Glioma ERSR ind -2%, Nrf2 ARE act 6%, DRD3 antagonist -83* and D3 ag -24.
For O=C(NCC1(N2CCCCC2)CCCCC1)c1ccc(-n2cc(NC(=O)c3cccnc3)cn2)cc1 the results were Glioma ERSR ind -7%.
Screening O=C(CC(C(=O)O)n1ccnc1)c1ccc(Cl)cc1 (configuration not stated) returned Glioma ERSR ind -2%.
